Test [1] is described as follows: stimulators of insulin release from INS-1E, primary screen, cell-based, 5 mM glucose, NPC library (AID 1117329;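 active = compound raises insulin release from rat beta cells at 5 mM glucose, no numeric limit stated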). Conditions: rat INS-1E insulin secretion, at 10 µM, stronger effect = higher value.
Test [2] in a line: growth inhibition of GSK3B-pretreated HCT116 cells – cell-based, CellTiter-Glo, 0.2 to 20 µM (AID 1117336;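 active = compounds lowering colon cancer cell viability after pretreatment blocking the GSK3B kinase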). The following applies: HCT116 viability after GSK3B inhibitor, at 20 µM, stronger effect = higher value. (In general: In ATP-based viability assays light output follows the ATP content of the culture.)
Test [3] in a line: inhibition of endothelial tube formation, primary screen, imaging, VEGF stimulated, CD31 staining, tube area, NPC library (AID 1117340;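 active = compound that reduces growth-factor-driven endothelial tube area in a mixed cell culture, no cutoff stated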). Conditions: VEGF-stimulated ADSC/ECFC co-culture, at 10 µM, stronger effect = higher value.
A short description of test [4]: glucagon-like peptide 1 release enhancers, primary assay, NCI-H716 cell line, NPC library (AID 1117341;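 active = compound raises GLP1 secretion from the human gut endocrine cells, with no numeric limit stated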). The following applies: NCI-H716 cells, at 10 µM, stronger effect = higher value.
Test [5] is described as follows: HCT116 colon cancer cell growth inhibition, primary screen, CellTiter-Glo luminescence, NPC library (AID 1117342;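 active = compounds that lower survival of HCT116 colon cancer cells in the luminescence readout, no numeric limit stated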). The following applies: at 20 µM (top of the series).
The nature of test [6]: CellTiter-Glo luminescent readout of SW480 viability loss, NPC library primary (AID 1117343;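 active = compounds that lower viability of the colon cancer cells in the luminescence readout, with no numeric limit stated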). Conditions: CellTiter-Glo luminescence; at 20 µM (top of the series).
A short description of test [7]: decreased DLD-1 cellular survival, CellTiter-Glo luminescent readout, NPC compound collection, primary HTS (AID 1117346;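 active = compounds that lower survival of DLD-1 colon cancer cells in the luminescence readout, no cutoff given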). The following applies: DLD-1 viability, CellTiter-Glo luminescence; at 20 µM (top of the series).
Test [8] can be described thus: modulation of C. elegans fzo-1 (AID 1259413).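 Note: fzo-1 mutant C. elegans worms in liquid wells.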 Conditions: C. elegans fzo-1 modulator screen, mean read-out; stronger effect = higher value.
A short description of test [9]: differential killing of epithelial or mesenchymal cells, primary screen, imaging, PC-3E GFP, TEM4-18 mCherry, co-culture (AID 1345086;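 active = compounds killing one labelled cell type while sparing the other, by normalised counts and ratio limits, not self-fluorescent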;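 for all read-outs here: cells exposed to compound for 72 h before imaging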;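 for red/green cell ratio (normalised): normalised mesenchymal count divided by normalised epithelial count so high means epithelial killing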). The following applies: imaging cell counts, at 1 µM; for red/green cell ratio (normalised): actives lie on both sides, counts scaled to control wells, 1 = unselective.
Test [10] is described as follows: growth inhibition of DIPG glioma cells, dose response, cell-based, SU-DIPG-XIII, MIPE4.0, CellTiter-Glo, qHTS (AID 1347061; cut-off not given, nearly all actives have AC50 up to about 37 µM;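 note: cells exposed to compound for 48 hours before readout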). The following applies: SU-DIPG-XIII viability, CellTiter-Glo ATP luminescence.
The nature of test [11]: growth inhibition of DIPG glioma cells, dose response, cell-based, JHH-DIPG-1, MIPE4.0, CellTiter-Glo, qHTS (AID 1347062; cut-off not given, nearly all actives have AC50 up to about 27 µM). Conditions: JHH-DIPG-1 viability, CellTiter-Glo ATP luminescence.
A short description of test [12]: growth inhibition of DIPG glioma cells, dose response, cell-based, SU-DIPG-IV, MIPE4.0, CellTiter-Glo, qHTS (AID 1347063; cut-off not given, nearly all actives have AC50 up to about 30 µM;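 note: compound exposure lasted 48 hours before the viability readout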). The following applies: SU-DIPG-IV viability, CellTiter-Glo ATP luminescence.
The test system of test [13] is Aerobactin synthetase IucA (Klebsiella pneumoniae). Briefly: IucA aerobactin synthetase inhibitors, biochemical, Tocris library, absorbance (AID 1345561).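 Note: 100% = enzyme without compound and 0% = no enzyme.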 Conditions: purified IucA enzyme assay, absorbance (OD) read-out; stronger effect = lower value;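 tested at 8 µM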.
A short description of test [14]: growth inhibition of DIPG glioma cells, dose response, cell-based, SU-DIPG-XVII, MIPE5.0, CellTiter-Glo, qHTS (AID 1347060; cut-off not given, nearly all actives have AC50 up to about 26 µM). The following applies: SU-DIPG-XVII viability, CellTiter-Glo ATP luminescence.
Test [15] is described as follows: growth inhibition of DIPG glioma cells, dose response, cell-based, SU-DIPG-XIII, MIPE5.0, CellTiter-Glo, qHTS (AID 1347064; cut-off not given, nearly all actives have AC50 up to about 23 µM). Conditions: SU-DIPG-XIII viability, CellTiter-Glo ATP luminescence.
Setting [16] is: measured here: epithelial PC-3E GFP cell survival.
Setting [17] is: measured here: mesenchymal TEM4-18 mCherry cell survival.

Records with an inconclusive call do not appear. The source made the active and inactive calls. Unless noted, the rule behind the calls is not given here.

Consider eight molecules from PubChem BioAssay.

Take `CC(c1cc2ccccc2s1)N(O)C(N)=O` (centres undefined): the insulin secretion stimulation in test [1] is -0.1% (inactive). Also, the viability decrease in test [2] is -6.5% (inactive). Besides, in [3], the tube area decrease was -39.9% (inactive). In test [4], the GLP1 secretion stimulation was -1.4% (inactive). For the same molecule, in [5], the inhibition of viability was -15.9% (inactive). Also, the viability decrease (inhibition) in test [6] is 9.4% (inactive); in test [7], -3.8% (inactive). Further, in test [8], the mean signal is 255 (inactive). Besides, the red/green cell ratio (normalised) in test [9] is 0.83 (inactive). Besides, the normalised cell number worked out at 1.22 in test [9] (setting [16]) and 1.01 in test [9] (setting [17]). Further, the molecule was classed as inactive in [10], in [11] and in [12].

`Nc1ccn([C@H]2CC[C@@H](CO)O2)c(=O)n1`: the insulin secretion stimulation in test [1] is -0.3% (inactive). For the same molecule, the viability decrease in test [2] was 6.9% (inactive). For the same molecule, the tube area decrease in test [3] was -2.2% (inactive). In addition, the GLP1 secretion stimulation in [4] is 1.4% (inactive). The inhibition of viability in test [5] is -1.1% (inactive). For the same molecule, the viability decrease (inhibition) was -0.9% (inactive) in [6] and 8.55% (inactive) in test [7]. In test [8], the mean signal was 305 (inactive). Further, the red/green cell ratio (normalised) in test [9] is 0.76 (inactive). The normalised cell number in test [9] (setting [16]) was 1.16; in [9] (setting [17]) it was 0.88. The molecule was called inactive in [12].

For `CNCCCCOc1ccccc1Cc1ccccc1`, in test [1], the insulin secretion stimulation is 19.5% (inactive). For the same molecule, in test [2], the viability decrease was 82.8% (active). Further, the tube area decrease in [3] is 41% (active). Further, in test [4], the GLP1 secretion stimulation was 7.5% (inactive). Also, the inhibition of viability in [5] was 95.4% (active). Further, the results for the viability decrease (inhibition) in test [6] and in [7] were 85.7% (active) and 50.3% (active), respectively. The mean signal in test [8] was 234 (inactive). The remaining activity (usually the signal under treatment as a percentage of the control signal) in [13] was 120% (inactive).

With `C[C@@H]1CN(CCCn2c3ccccc3c3ccccc32)C[C@H](C)N1`, the insulin secretion stimulation in test [1] is 16.2% (inactive). For the same molecule, in [2], the viability decrease is 97.5% (active). Also, the tube area decrease in test [3] is 48.2% (active). The GLP1 secretion stimulation in test [4] was 20% (active). The inhibition of viability in test [5] is 107% (active). Moreover, the viability decrease (inhibition) in [6] was 128% (active); in test [7], 82.7% (active). Besides, the mean signal in test [8] was 203 (inactive). For the same molecule, the remaining activity in test [13] is 123% (inactive).

In the case of `O=C1CC2(CCCC2)CC(=O)N1CCNCC1COc2ccccc2O1` (centres undefined), the insulin secretion stimulation in test [1] is 5% (inactive). Moreover, the viability decrease in [2] was -32% (inactive). Besides, in [3], the tube area decrease was -4.9% (inactive). Also, the GLP1 secretion stimulation in test [4] was -2.3% (inactive). Moreover, the inhibition of viability in test [5] is 25.7% (inactive). Further, the viability decrease (inhibition) in test [6] is 14.5% (inactive); in test [7] it was -5.7% (inactive). Moreover, the mean signal in test [8] is 200 (inactive). The remaining activity in test [13] was 96.6% (inactive).

On to `CN(C/C=C/C#CC(C)(C)C)Cc1cccc2ccccc12`, for which, in test [1], the insulin secretion stimulation was 3.2% (inactive). Further, in [2], the viability decrease is 84.2% (active). Besides, the tube area decrease in [3] is 5.2% (inactive). For the same molecule, the GLP1 secretion stimulation in test [4] is -3.9% (inactive). Further, the inhibition of viability in [5] is 82.6% (active). Besides, the viability decrease (inhibition) in test [6] is 121% (active); in test [7] it was 70.1% (active). Also, the mean signal in [8] was 221 (inactive). The red/green cell ratio (normalised) in test [9] is 1.03 (inactive). The normalised cell number in test [9] (setting [16]) was 1.32; in test [9] (setting [17]), 1.37. Further, the call in test [10] and in test [11] was inactive.

For the molecule `COc1cc(OC)c(C(=O)CCCN2CCCC2)c(OC)c1`, the insulin secretion stimulation in test [1] was -1% (inactive). In test [2], the viability decrease was -39.3% (inactive). Further, the tube area decrease in test [3] is 17.2% (inactive). Moreover, the GLP1 secretion stimulation in test [4] is 0.3% (inactive). The inhibition of viability in test [5] is -8% (inactive). Besides, the viability decrease (inhibition) was 0.7% (inactive) in test [6] and -31.7% (inactive) in test [7]. In addition, in [8], the mean signal was 255 (inactive). The red/green cell ratio (normalised) in [9] is 0.81 (inactive). The normalised cell number in test [9] (setting [16]) is 1.24; in [9] (setting [17]), 1. Moreover, the molecule was classed as inactive in [14], in [10], in test [11], in [12] and in test [15].

For the molecule `CN(C)CC/C=C1/c2ccccc2COc2ccc(CC(=O)O)cc21`, in test [1], the insulin secretion stimulation was 1.85% (inactive). Besides, the viability decrease in test [2] was -0.6% (inactive). In addition, the tube area decrease in [3] was 5.6% (inactive). Also, the GLP1 secretion stimulation in test [4] is -0.7% (inactive). Further, the inhibition of viability in test [5] was 3.7% (inactive). The viability decrease (inhibition) in [6] was -7.7% (inactive); in test [7], 7.1% (inactive). Also, the mean signal in test [8] was 251 (inactive). The result in [14], in [10], in [11] and in test [15] was inactive.
